High-throughput results (PubChem BioAssay)
A selection: hits, their analogues and other compounds. The true share with any hit is near 12%.
HP1b binding inh: inhibitors of HP1-beta chromodomain binding to methylated histone tails; AID 540317; Potency, µM (top dose mostly 114 µM), without a hit: top-dose activity change, negative = inhibition, hits mostly inhibitors; P83916; 0.56% of 390,000 active; AlphaScreen HP1-beta / biotin-H3K9me3 peptide binding; note: potency is the fitted concentration of half-maximal effect; nearly all actives have a fitted effect of over 70% in size
Target sequence (P83916 whole entry, looked up): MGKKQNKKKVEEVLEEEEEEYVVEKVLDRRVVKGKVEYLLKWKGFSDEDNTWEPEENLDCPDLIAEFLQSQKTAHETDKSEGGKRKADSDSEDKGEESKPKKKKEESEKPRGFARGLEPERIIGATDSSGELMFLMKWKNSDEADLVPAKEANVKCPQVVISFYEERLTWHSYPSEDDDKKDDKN
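Compound inhibition of the preformed complex between 50 nM HP1-beta and 50 nM biotinylated H3K9me3 peptide was read by AlphaScreen. Buffer was PBS pH 7.4 with 0.01% Tween-20. Incubations ran 30 min at room temperature, with 10 ug/mL donor/acceptor beads.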
Sfp PPTase inh: blocks B. subtilis Sfp PPTase activity. Biochemical Sfp PPTase activity, qHTS. 3.5% of 310,000 active. Q9F4F7. Potency, µM, inactives show largest response in the series, negative = inhibition, most hits filed as inhibitors;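 note: the enzyme is Sfp with the accession as filed and its product quenches rhodamine fluorescence; potency is the fitted concentration of half-maximal effect; 0% = enzyme reaction without inhibitor and -100% = no enzyme wells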
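Fluorescence-quenching assay: 15 nM Sfp-PPTase preincubated 15 min at room temperature with compound, then 5 uM rhodamine-CoA and 12.5 uM BHQ-2-labelled YbbR peptide added. Fluorescence (ex 525/em 598 nm) read at start and after 30 min; difference gives rate.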
JMJD2A Tudor inh: blocks the human JMJD2A Tudor domain; O75164; AlphaScreen JMJD2A-Tudor / H3K4me3 peptide binding; Potency, µM (top dose mostly 114 µM), for inactives: at the top dose activity change, negative = inhibition, most hits filed as inhibitors; 4.4% of 390,000 active; AID 504339; note: potency is the fitted concentration of half-maximal effect; % is set by controls: 0 for no effect and ±100 for the full control effect; nearly all actives have a fitted effect of over 50% in size
L3MBTL1 block: L3MBTL1 (human) inhibition | 0.66% of 230,000 active | Q9Y468 | Potency, µM (highest dose often 57.1 µM), for inactives: at the highest dose activity, negative = inhibition, usual class: inhibitors | AlphaScreen L3MBTL1–H3K9me1 peptide binding | AID 485360; note: potency is the fitted concentration of half-maximal effect; % is set by controls: 0 for no effect and ±100 for the full control effect; nearly all actives have a fitted effect of over 60% in size
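L3MBTL1 50 nM + b-AHA-H3(1-15)K9me1 75 nM, 30 min RT; compound added, 30 min RT; streptavidin donor/Ni-chelate acceptor beads 10 ug/mL each final, 30 min RT dark; AlphaScreen read.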
BAZ2B inh: BAZ2B (human) inhibition; Q9UIF8; AlphaScreen BAZ2B-H3K14Ac peptide displacement; Potency, µM (titrated, usually from 114 µM), for the others: top-dose activity change, negative = inhibition, most hits filed as inhibitors; 4.4% of 360,000 active; AID 504333; note: potency is the fitted concentration of half-maximal effect; % is set by controls: 0 for no effect and ±100 for the full control effect; nearly all actives have a fitted effect of over 60% in size
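AlphaScreen displacement: compounds (up to 110uM) incubated 30 min at room temperature with a preformed 50 nM BAZ2B/50 nM biotinylated H3K14Ac peptide complex in PBS pH 7.4 with Tween-20. Donor and acceptor beads at 10 ug/mL final added, 20 min light-protected before reading.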
G9a inh: blocks human histone lysine methyltransferase G9a; 8.8% of 350,000 active; AID 504332; Q96KQ7; G9a H3K9 monomethylation, AlphaScreen, 2 h; Potency, µM (titrated, usually from 102 µM), for the others: top-dose activity, negative = inhibition, most hits filed as inhibitors; note: potency is the fitted concentration of half-maximal effect; % is set by controls: 0 for no effect and ±100 for the full control effect; nearly all actives have a fitted effect of over 75% in size
Target sequence (Q96KQ7 913-1193 limits assumed): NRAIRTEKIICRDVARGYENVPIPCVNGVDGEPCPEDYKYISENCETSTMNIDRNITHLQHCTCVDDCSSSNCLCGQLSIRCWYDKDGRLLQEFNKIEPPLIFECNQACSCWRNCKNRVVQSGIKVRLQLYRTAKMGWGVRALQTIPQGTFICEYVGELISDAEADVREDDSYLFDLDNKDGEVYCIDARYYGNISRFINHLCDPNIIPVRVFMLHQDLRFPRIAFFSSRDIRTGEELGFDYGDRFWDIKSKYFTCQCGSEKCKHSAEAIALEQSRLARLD
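Step 1: enzyme (final 20 nM) with compound, 15 min RT. Step 2: substrate peptide 500 nM and SAM 20 uM, 2 h RT. Step 3: anti-H3K9me1 antibody and AlphaScreen beads, 10 min, then plate read.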
ME-1 prolif: inhibitors of ME-1 leukemia cell proliferation, CBFb-RUNX1 project; Potency, µM (titrated, usually from 56.1 µM), inactives show top-dose activity change, negative = inhibition, usual class: inhibitors; 20% of 140 active; shares compounds with BAZ2B inh; ME-1 cell proliferation, ATP luminescence, 48 h
* = called active by the depositor; ? = inconclusive; . = no result shown; ! = a repeat was not active; [ ] = another dose, or the depositor's remark. Calls come from the whole dose curve; as a rule, active = well fitted curve in the direction sought with a large enough effect; inconclusive = small, poorly fitted or top-dose-only effect, or another doubt; inactive = no such curve, though single readings can be large; an effect the other way counts as inactive or inconclusive.

SMILES	HP1b binding inh	Sfp PPTase inh	JMJD2A Tudor inh	L3MBTL1 block	BAZ2B inh	G9a inh	ME-1 prolif
COc1cccc(-c2ccc3ncnc(NCCc4c[nH]c5ccc(OC)cc45)c3c2)c1	.	-1%	.	.	.	6%[0.501 µM]	.
O=c1c(-c2cc(O)c(O)c(O)c2)coc2cc(O)c(O)c(O)c12	.	-92%	.	.	.	-147%[2.33 µM]	16%
Cc1cccc(C)c1NC(=S)N(CCN(C)C)C(C)c1ccccn1 (stereo not drawn)	9%	-25%	-21%	.	.	-15%	-11%[25.6 µM]
CCN(Cc1ccccc1)S(=O)(=O)c1cc(C(=O)Nc2cc(Cl)cc(Cl)c2)ccc1F	19%	.	-17%	.	2%	12%[59 µM]	.
Cc1cc(NC(=O)n2ncc3c(C)cccc32)ccc1Br	53%	.	-1%	.	0%	?	.
O=C(/C=C/c1ccco1)Nc1ccc(Oc2ccc(Cl)cc2)cc1	22%	-8%	11%	-3%	?	34%[0.501 µM]	.
COc1ccccc1-c1cc(=O)c2cccc(OC)c2o1	.	3%	.	.	.	.	.
CC(C)=CC[C@@H](O)C1=CC(=O)c2c(O)ccc(O)c2C1=O	.	50µM*	.	.	.	6.3µM*	1.1µM*
CC1=NN(c2ccccc2)C(=O)/C1=C/C=C/c1ccc(N(C)C)cc1	2.5µM*	-7%	2.5µM*	?	2µM*	2µM*	?
O=C(O)c1cc2ccc3cccc4ccc(c1)c2c34	35%	16%	5%	.	?	21%	.
Cc1ccc(C)c(NC(=S)N(CCN(C)C)C(C)c2ccccn2)c1 (stereo not drawn)	33%	-4%	-6%	.	.	-4%	-4%[25.6 µM]
O=C(Nc1ccnn1C1CCN(C2CCOCC2)CC1)c1cccc(F)c1	28%	14%	-3%	.	-8%	43%	.
Brc1ccc(Cn2c(-c3ccc(Br)o3)nc3ccccc32)o1	-8%	?	-21%	-29%	13µM*	40µM*	?
CC(C)NNC(=O)c1ccncc1	41%	21%	-15%	5%	0%	11µM*!	8%
Brc1ccc(C[n+]2ccccc2)cc1	38%	.	-3%	2%	6%	25%[2.33 µM]	.
Cc1oc2ccc(O)c(CN3CCN(C)CC3)c2c1C(=O)Nc1cccc(C(F)(F)F)c1	11%	.	-27%	.	-15%	-27%[59 µM]	.
COCCNc1nnc(SCC(=O)NC(=O)c2ccccc2OC)s1	12%	4%	-24%	.	-3%	.	.
c1ccc(-c2nnc(-c3ccccn3)nc2NC2CCCCC2)cc1	19%	1%	3.2µM*	.	1.8µM*	-4%	7.1µM*
O=[N+]([O-])c1ccc(O)c(/C=N/NC2=NS(=O)(=O)c3ccccc32)c1	42%	29%	20µM*	?	1.8µM*	?	?
CC(=O)c1ccc(N2CCN(CC(=O)N(C3CC3)C3CCS(=O)(=O)C3)CC2)c(F)c1 (stereo not drawn)	28%	.	3%	4%	8%	28%[12.7 µM]	.
c1ccc(-c2csc(NC3=NCCCCC3)n2)cc1	25%	0%	-9%	5%	-38%	14%[59 µM]	.
CCCCCCCCCCCCCCCCCCOC[C@H](COP(=O)([O-])OCC[N+](C)(C)C)OC	.	15%	.	.	.	5%[12.7 µM]	16%
CO/N=C1\CN(c2nc3c(cc2F)c(=O)c(C(=O)O)cn3C2CC2)CC1CN (stereo not drawn)	.	10%	.	.	.	-7%[2.33 µM]	?
COC(=O)c1ccc(C(NC(=O)OCc2ccccc2)/C(=C/[C@@H](C)C(=O)NCc2nc3ccccc3n2C)c2cccnc2)cc1 (stereo partly drawn)	.	0%	.	.	.	.	.
S=C(NCc1ccco1)N1CCOCC1	17%	4%	-4%	-3%	-18%	-27%	-10%[25.6 µM]
